Results from PubChem BioAssay AID1159580 (chemical genetic matrix, 2015).
Hit rate of the full screen: of about 5,500 compounds, about 2,000 (36%) were called active. Roughly 18% stayed inconclusive and do not appear here. Rule as the data show it: active = normalized growth mostly below about 0.91 (no sharp cut-off); inconclusive = no clear call, values can overlap the other calls; inactive = mostly above about 0.92. The list shows a part of the results.

Experiment: chemical genetic growth profiling, strain panel (AID 1159580);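 also: tested at 20 µM; growth read once vehicle control cultures reached saturation at 30 °C; 1 = growth at the plate median or of vehicle wells; lower values mean less growth of the strain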
Conditions: S. cerevisiae deletion strains, growth OD

Measured: normalized growth

C[C@]12CC[C@@H]3c4ccc(O)cc4CC[C@H]3[C@@H]1CCC2=O
inactive: locus YAL040C, strain CLN3, stronger effect = lower value 0.996 | locus YCL061C, strain MRC1 (second series), stronger effect = lower value 1.01 | locus YDR150W, strain NUM1, stronger effect = lower value 1 | locus YDR363W, strain ESC2, stronger effect = lower value 1 | locus YER002W, strain NOP16, stronger effect = lower value 0.995 | locus YMR263W, strain SAP30, stronger effect = lower value 1 | locus YMR307W, strain GAS1, stronger effect = lower value 1 | locus YNL175C, strain NOP13, stronger effect = lower value 0.985 | locus YNL197C, strain WHI3, stronger effect = lower value 1 | locus YNL224C, strain SQS1, stronger effect = lower value 1 | locus YNL322C, strain KRE1, stronger effect = lower value 0.987 | locus YOR083W, strain WHI5 (second series), stronger effect = lower value 0.905 | locus YPL241C, strain CIN2, stronger effect = lower value 1
